Results reported in PubChem BioAssay (Tox21).
Results filed as inconclusive are left out. Values without a mark were called inactive. Activity calls are given as the source filed them. The call rests on the fitted dose curve; in most records, active means well fitted cell-killing curve with a large enough effect in the repeat runs; inconclusive means weak or mixed curves, or effect the other way; inactive means flat fitted curve, though single readings scatter.

assay: Caspase-3/7 induction in HepG2 cells by small molecules, qHTS cell viability counter screen (AID 1346981); conditions: CellTiter-Fluor fluorescence, 17 h; series mostly up to 92.4 µM; activity change, negative = cytotoxicity: at the top concentration; further: nearly all actives have a fitted effect of over 30% in size
Excerpt: U.S. Tox21 Program National Center for Advancing Translational Sciences [NCATS] NIH Chemical Genomics Center [NCGC] U.S. Environmental Protection Agency [EPA] National Institutes of Environmental Health Sciences [NIEHS] National Toxicology Program [NTP] U.S. Food and Drug Administration [FDA] Tox21 Assay Overview: Apoptosis is a process of programmed cell death and plays a central role in the development of multicellular organisms. It is a highly regulated process and induces cell death by activating caspases, which are the members of cysteine aspartic acid-specific protease (caspase) family. Caspases involved in apoptosis are classified by their mechanism of action as initiator caspases (caspase-2, -8, -9 and -10) and executioner caspases (caspase-3, -6, and -7). Inhibition of apoptosis results in number of cancers, autoimmune diseases, inflammatory diseases and viral infection. To identify small molecule compounds that induce apoptosis, a homogeneous, luminescent Caspase-Glo 3/7 assay was used. Wild type HepG2 cells were used to screen Tox21 libraries for identifying caspase-3/7 activity inducers. Also cytotoxicity of the compounds was tested in parallel by measuring the cell viability using CellTiter-Fluor assay system in the same wells.
Tox21 Assay Protocol Summary: HepG2 cells were dispensed at 2,000 per well in 5uL of culture medium into white solid bottom 1536-well plates (Corning Life Sciences, Corning, NY) using a Multidrop Combi (Thermo Scientific, Waltham, MA) dispenser. The assay plates were incubated at 37 C and 5% CO2 for 5hr, and then 23nL of compounds dissolved in DMSO and positive control were transferred using a Pintool station ([…], San Diego, CA). The assay plates were incubated at 37C and 5% CO2 for 17hr. For cytotoxicity read, after 16hr incubation at 37C, 1uL CellTiter-Fluor reagent (Promega Corporation, Madison, WI) was added to each well of the assay plates using Flying Reagent Dispenser (FRD, Aurora Discovery, San Diego, CA). After 1hr incubation at 37C and 5% CO2, the fluorescence signal was quantified using a ViewLux plate reader (PerkinElmer, Shelton, CT).
On the % scale 0 is the no-effect control and ±100 the full control effect; potency means the concentration at half of the fitted maximal effect.

SMILES	activity change, negative = cytotoxicity	Potency
CCCCNCCCC	1.85%	–
NC(=O)NS(=O)(=O)c1ccc(Cl)cc1	6.57% [at 42.5 µM]	–
CC(=O)N(CC(O)CN(C(C)=O)c1c(I)c(C(=O)NCC(O)CO)c(I)c(C(=O)NCC(O)CO)c1I)c1c(I)c(C(=O)NCC(O)CO)c(I)c(C(=O)NCC(O)CO)c1I (stereo not given)	5.21% [at 42.5 µM]	–
Cc1cc2nc(N)sc2cc1C	4.26%	–
CC(C)O	-1.97%	–
CC(C)NC[C@@H](O)COc1cccc2ccccc12	-9.19% [at 42.5 µM]	–
CC1=NN(c2cc(Cl)c(S(=O)(=O)O)cc2Cl)C(=O)C1N=Nc1ccc(S(=O)(=O)O)cc1 (stereo not given)	–	48.6 µM (active)
CCOc1ccc(NC(N)=O)cc1	0.651%	–
CC(C)(C)C1CCCCC1=O (stereo not given)	4.19%	–
Cc1cccc(C)c1NC(=O)CN1CCCCCC1	0.333% [at 42.5 µM]	–
CC(C)=CCC[C@](C)(O)[C@@H]1CC=C(C)CC1	0.0295%	–
Nc1cccc(S(=O)(=O)O)c1	1.11%	–
C[C@@H]1CN(c2c(F)c(F)c3c(=O)c(C(=O)O)cn(C4CC4)c3c2F)C[C@H](C)N1	0.129% [at 19 µM]	–
CCCc1c2oc(C(=O)O)cc(=O)c2cc2c(=O)cc(C(=O)O)n(CC)c12	-0.484% [at 42.5 µM]	–
CC(C)CCCCCCc1ccc(OCCOCCO)cc1	-0.484%	–
O=CCCc1ccccc1	0.558%	–
CCOC(=O)[C@H](CCc1ccccc1)N[C@@H](C)C(=O)N1Cc2cc(OC)c(OC)cc2C[C@H]1C(=O)O	-4.38% [at 42.5 µM]	–
CCCCCCCCc1ccc(S(=O)(=O)O)cc1	-7.61%	–
Cc1onc(-c2ccccc2)c1C(=O)Cl	0.741% [at 42.5 µM]	–
CN1CCN(C2=Nc3cc(F)ccc3Cc3ccccc32)CC1	-12.2% [at 42.5 µM]	–

SMILES	activity change, negative = cytotoxicity	Potency
CN1CCN(c2c(F)cc3c(=O)c(C(=O)O)cn4c3c2SCC4)CC1	-0.0903% [at 42.5 µM]	–
OCc1c2ccccc2cc2ccccc12	5.82%	–
CC1(C)C(=O)N(Cl)C(=O)N1Br	-0.632%	–
CN(C)CCOc1ccccc1Cc1ccccc1	-0.934% [at 42.5 µM]	–
O=S(=O)(O)C(F)(F)F	0.949%	–
Cc1ccsc1C(=CCCN1CCC[C@@H](C(=O)O)C1)c1sccc1C	9.24% [at 42.5 µM]	–
Cc1ccc(C)c(N)c1	2.81%	–
OC[C@H]1O[C@@H](O[C@H]2[C@H](O)[C@@H](O)[C@H](O)O[C@@H]2CO)[C@H](O)[C@@H](O)[C@H]1O	6.62%	–
CC(C)(C)c1cccc(O)c1	6.95%	–
CCc1cc(Cl)c(OC)c(C(=O)NC[C@@H]2CCCN2CC)c1O	-1.22% [at 42.5 µM]	–
Cc1ccc(C=O)s1	-0.418%	–
CC(C)=CCCC(C)CCOC=O (stereo not given)	0.809%	–
O=c1[nH]c(=O)n([C@H]2C[C@H](O)[C@@H](CO)O2)cc1C(F)(F)F	-1.21% [at 42.5 µM]	–
O=C(O)c1ccccc1Nc1cc(Cl)ccc1C(=O)O	3.27% [at 19 µM]	–
NC1=NCC2c3ccccc3Cc3ccccc3N12 (stereo not given)	5.93% [at 42.5 µM]	–
CC(Oc1c(Cl)cccc1Cl)C1=NCCN1 (stereo not given)	5.03% [at 42.5 µM]	–
O=C1CCCCC1C1CCCCC1 (stereo not given)	-1.12%	–
CC1(C)S[C@@H]2[C@H](NC(=O)C(C(=O)O)c3ccccc3)C(=O)N2[C@H]1C(=O)O (stereo not given in full)	5.96% [at 42.5 µM]	–
NCCC(O)(P(=O)(O)O)P(=O)(O)O	3.3% [at 42.5 µM]	–
CCCCC1CCC(=O)O1 (stereo not given)	2.14%	–
